# Where “and” joins values, the source holds several entries; their conditions need not be identical. Identical values can stand only once. Counter-ions that a name gives are not always drawn. In all, about 5,800 compounds went through this assay and about 620 (11%) showed activity. For the sample, actives were picked, then their nearest neighbours and some compounds at random. A number with no mark means an inactive call.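 How the source made its calls: active = score above a cut-off or among the top three wells of a plate; in these data no inactive exceeds 0.85.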
# Tested on: primary human hepatic stellate cells (donor 1)
# Assay: scaled lipid accumulation score (0 = DMSO-like, 1 = nortriptyline-like); higher = stronger HSC inactivation (lipid re-accumulation), active = hit call of the paper
# Conditions: 48 h
# [1] = library stock concentration: 1 mM
# [2] = library stock concentration: 3.33 mM
# [3] = library stock concentration: 10 mM
# [4] = library stock concentration: 80 uM
# [5] = library stock concentration: 400 uM
# [6] = library stock concentration: 2 mM
smiles,measurement,setting,value
CCCCCCCCCCCCCCCCCCCCCC(=O)NCCO [Docosanoyl Ethanolamide],scaled lipid accumulation score,[1],≤ 0
C[C@]12CC[C@@H]3c4ccc(OC(=O)c5ccccc5)cc4CC[C@H]3[C@@H]1CC[C@@H]2O [Estradiol Benzoate],scaled lipid accumulation score,[2],≤ 0
same,scaled lipid accumulation score,[3],0.155
COc1ccc2c(c1)CCC1C2CC[C@@]2(C)C1CC[C@@H]2NCCCCCCN1C(=O)CCC1=O (some centres not stated),scaled lipid accumulation score,[3],0.875 (active)
COc1ccc2c(c1)CCC1C2CCC2(C)C(NCCCCCCN3C(=O)C=CC3=O)CCC12 (configuration not stated),scaled lipid accumulation score,[1],≤ 0
same,scaled lipid accumulation score,[3],0.397
C[C@]12CC[C@@H]3c4ccc(OC(=O)c5ccccc5)cc4CC[C@H]3[C@@H]1CC[C@@H]2O [Estradiol benzoate],scaled lipid accumulation score,library stock concentration: 5.3 mM,≤ 0
CN1c2cc(O)c(N=NC(N)=O)cc2CC1S(=O)(=O)O (configuration not stated) [Carbazochrome sodium sulfonate (AC-17)],scaled lipid accumulation score,[2],≤ 0
same,scaled lipid accumulation score,[3],≤ 0
c1ccc(CNc2nc(NCc3ccccc3)c3ccccc3n2)cc1,scaled lipid accumulation score,[2],0.706
same,scaled lipid accumulation score,[3],0.074
CC(=O)NCCCCCC(=O)O [Acexamic acid],scaled lipid accumulation score,[3],0.236
CC(C)CCOc1ccc(NC(=S)Nc2ccc(OCCC(C)C)cc2)cc1 [Thiocarlide],scaled lipid accumulation score,[1],≤ 0
CN1C(=O)CC[C@H]1c1cccnc1 [Cotinine (-)],scaled lipid accumulation score,,≤ 0
CN1C(=O)CC[C@H]1c1cccnc1 [Cotinine],scaled lipid accumulation score,[3],≤ 0
same,scaled lipid accumulation score,library stock concentration: 11.3 mM,≤ -0.001
CN1C(=O)CC[C@H]1c1cccnc1 [(-)-Cotinine],scaled lipid accumulation score,[3],≤ 0 and 0.057
O=c1ccc2cc(O)c(O)cc2o1 [Esculetin],scaled lipid accumulation score,,≤ 0
same,scaled lipid accumulation score,[3],≤ 0
O=c1ccc2ccccc2o1 [Coumarin],scaled lipid accumulation score,[2],≤ 0
same,scaled lipid accumulation score,[3],≤ 0 and 0.012
"O=Nc1ccc2oc(=O)ccc2c1 [6-Nitroso-1,2-benzopyrone]",scaled lipid accumulation score,[3],0.9 (active)
CC(C)n1c(/C=C/C(O)CC(O)CC(=O)O)c(-c2ccc(F)cc2)c2ccccc21 (configuration not stated) [Fluvastatin Sodium],scaled lipid accumulation score,[2],0.188
same,scaled lipid accumulation score,[3],0.219
CC(C)n1c(/C=C/C(O)CC(O)CC(=O)O)c(-c2ccc(F)cc2)c2ccccc21 (configuration not stated) [fluvastatin],scaled lipid accumulation score,[3],0.549
CC(C)n1c(/C=C/C(O)CC(O)CC(=O)O)c(-c2ccc(F)cc2)c2ccccc21 (configuration not stated) [Fluvastatin sodium salt],scaled lipid accumulation score,,0.403
COc1cc(C)c(Cc2cnc(N)nc2N)cc1OC,scaled lipid accumulation score,[3],≤ 0
CCN(CCO)CCCC(C)Nc1ccnc2cc(Cl)ccc12 (configuration not stated) [Hydroxychloroquine sulfate],scaled lipid accumulation score,[3],0.161
O=C(OCC(O)CO)c1ccccc1Nc1ccnc2cc(Cl)ccc12 (configuration not stated) [Glafenine hydrochloride],scaled lipid accumulation score,,≤ 0
O=C(OCC(O)CO)c1ccccc1Nc1ccnc2cc(Cl)ccc12 (configuration not stated) [Glafenine],scaled lipid accumulation score,[3],≤ 0
Clc1ccc2c(N3CCN(CCCN4CCN(c5ccnc6cc(Cl)ccc56)CC4)CC3)ccnc2c1 [Piperaquine tetraphosphate tetrahydrate],scaled lipid accumulation score,[3],0.316
CCN(CC)CCCC(C)Nc1ccnc2cc(Cl)ccc12 (configuration not stated) [Chloroquine diphosphate],scaled lipid accumulation score,,0.679
same,scaled lipid accumulation score,[3],≤ 0 and 0.428
CCN(CC)Cc1cc(Nc2ccnc3cc(Cl)ccc23)ccc1O.Cl.Cl.O.O [Amodiaquin dihydrochloride dihydrate],scaled lipid accumulation score,,1.22 (active)
CCN(CC)CCCC(C)Nc1ccnc2cc(Cl)ccc12 (configuration not stated) [Chloroquine phosphate],scaled lipid accumulation score,library stock concentration: 6.3 mM,0.285
Cc1nc2cc3nc(-c4cccs4)cnc3cc2n1C,scaled lipid accumulation score,[2],≤ 0
Cc1csc(-c2nnc(Nc3ccc(Oc4ncccc4-c4ccnc(N)n4)cc3)c3ccccc23)c1,scaled lipid accumulation score,[2],≤ 0
same,scaled lipid accumulation score,[3],≤ 0
CCCCCCCCCCCCCCCCC/C=C/C(=O)O [.DELTA.2-trans Eicosenoic Acid],scaled lipid accumulation score,[1],≤ 0
O=C(Nc1cc(C(F)(F)F)cc(C(F)(F)F)c1)c1cc(Cl)ccc1O [listing 1 of 3 here],scaled lipid accumulation score,[3],1.1 (active)
O=C(Nc1ccccc1)c1ccccc1O [Salicylanilide],scaled lipid accumulation score,[2],≤ 0
same,scaled lipid accumulation score,library stock concentration: 9.4 mM,0.019
same,scaled lipid accumulation score,[3],0.041
O=C(Nc1cc(C(F)(F)F)cc(C(F)(F)F)c1)c1cc(Cl)ccc1O [IKK-2 Inhibitor V],scaled lipid accumulation score,[2],≤ 0
Cc1oncc1C(=O)Nc1ccc(C(F)(F)F)cc1 [Leflunomide],scaled lipid accumulation score,,≤ 0
same,scaled lipid accumulation score,[4],0.045
same,scaled lipid accumulation score,[5],≤ 0
same,scaled lipid accumulation score,[6],≤ 0
same,scaled lipid accumulation score,[2],≤ 0
O=c1oc(-c2ccc(C(F)(F)F)cc2)nn1Cc1cc(Cl)ccc1O,scaled lipid accumulation score,[3],0.172
O=C(Nc1ccc([N+](=O)[O-])cc1Cl)c1cc(Cl)ccc1O [Niclosamide] [listing 1 of 2 here],scaled lipid accumulation score,library stock concentration: 6.1 mM,1.15 (active)
same,scaled lipid accumulation score,[3],1.08 (active)
O=C(Nc1ccc([N+](=O)[O-])cc1Cl)c1cc(Cl)ccc1O [Niclosamide] [listing 2 of 2 here],scaled lipid accumulation score,,0.776
O=C(Nc1ccccc1)c1cc([N+](=O)[O-])ccc1Cl,scaled lipid accumulation score,[1],≤ 0
same,scaled lipid accumulation score,[2],0.023
same,scaled lipid accumulation score,[3],≤ 0 and 0.358 and 0.105
O=C(Nc1cc(C(F)(F)F)cc(C(F)(F)F)c1)c1cc(Cl)ccc1O [listing 2 of 3 here],scaled lipid accumulation score,[3],1.61 (active)
O=C(Nc1cc(C(F)(F)F)cc(C(F)(F)F)c1)c1cc(Cl)ccc1O [listing 3 of 3 here],scaled lipid accumulation score,[2],0.722
C[C@]12CC[C@@H]3c4ccc(O)cc4CC[C@H]3[C@@H]1C[C@H](O)[C@@H]2O,scaled lipid accumulation score,[3],≤ 0
O=C1CCC(c2ccc(-n3ccnc3)cc2)=NN1 [Imazodan],scaled lipid accumulation score,[3],≤ -0.07
CC(C)n1cnc2c(NCc3ccccc3)nc(NCCCO)nc21 [Bohemine],scaled lipid accumulation score,[4],≤ -0.001
same,scaled lipid accumulation score,[5],≤ -0.001
same,scaled lipid accumulation score,[6],≤ -0.001
same,scaled lipid accumulation score,[2],≤ 0
same,scaled lipid accumulation score,[3],0.099
Cc1cc(OCc2nnc(SC3CCCC3)n2-c2cccnc2)ccc1-c1ccc(S(C)(=O)=O)cc1,scaled lipid accumulation score,[2],0.619
same,scaled lipid accumulation score,[3],0.187
CN(C)[C@@H]1C(O)=C(C(=O)NCN2CCCC2)C(=O)[C@@]2(O)C(O)=C3C(=O)c4c(O)cccc4[C@@](C)(O)[C@H]3C[C@@H]12 [Rolitetracycline],scaled lipid accumulation score,,≤ 0
CN(C)[C@@H]1C(O)=C(C(=O)NCN2CCCC2)C(=O)[C@@]2(O)C(O)=C3C(=O)c4c(O)cccc4[C@@](C)(O)[C@H]3C[C@@H]12,scaled lipid accumulation score,[3],≤ 0
CC(=O)N(OCc1ccccc1)[C@H]1c2cc(C#N)ccc2OC(C)(C)[C@H]1O,scaled lipid accumulation score,[3],≤ 0
N[C@@H]1CCN(O)C1=O,scaled lipid accumulation score,[3],≤ 0
CCCCCCCCCCCCCCCC(=O)NC[C@@H](C)O [R-Palmitoyl-(2-methyl) Ethanolamide],scaled lipid accumulation score,[1],≤ 0
COc1ccc2cc1Oc1ccc(cc1)C[C@@H]1c3c(cc4c(c3Oc3cc5c(cc3OC)CCN(C)[C@H]5C2)OCO4)CCN1C [Cepharanthine],scaled lipid accumulation score,[2],1.03 (active)
COc1ccc2c(c1OC)C(=O)O[C@@H]2[C@H]1c2c(cc3c(c2OC)OCO3)CCN1C [Noscapine hydrchloride],scaled lipid accumulation score,[3],≤ -0.055
COc1cc2c3cc1Oc1c(OC)c(OC)cc4c1[C@@H](Cc1ccc(OC(=O)c5ccc([N+](=O)[O-])cc5)c(c1)Oc1ccc(cc1)C[C@@H]3N(C)CC2)N(C)CC4 [E6 berbamine],scaled lipid accumulation score,library stock concentration: 6.6 mM,0.933 (active)
COc1ccc2c(c1OC)C(=O)O[C@@H]2[C@H]1c2c(cc3c(c2OC)OCO3)CCN1C [Noscapine hydrochloride],scaled lipid accumulation score,library stock concentration: 4.4 mM,0.008
same,scaled lipid accumulation score,[3],0.011 and 0.074
COc1ccc2c(c1OC)C(=O)O[C@@H]2[C@H]1c2c(cc3c(c2OC)OCO3)CCN1C [Noscapine],scaled lipid accumulation score,,≤ 0
COc1cc2c(cc1OC)[C@@H]1Cc3ccc(OC)c(OC)c3CN1CC2 [Rotundine],scaled lipid accumulation score,[2],≤ 0
same,scaled lipid accumulation score,[3],≤ 0
COc1ccc2cc1Oc1ccc(cc1)C[C@H]1c3c(cc4c(c3Oc3cc5c(cc3OC)CCN(C)[C@@H]5C2)OCO4)CCN1C [Cepharanthine] [listing 1 of 2 here],scaled lipid accumulation score,[3],0.944 (active)
COc1ccc2cc1Oc1ccc(cc1)C[C@H]1c3c(cc4c(c3Oc3cc5c(cc3OC)CCN(C)[C@@H]5C2)OCO4)CCN1C [Cepharanthine] [listing 2 of 2 here],scaled lipid accumulation score,[3],0.689
COc1ccc2cc1Oc1ccc(cc1)C[C@H]1c3cc(c(OC)cc3CCN1C)Oc1c(OC)c(OC)cc3c1[C@H](C2)N(C)CC3 [Tetrandine],scaled lipid accumulation score,library stock concentration: 8 mM,0.535
COc1cc2c3cc1Oc1cc(ccc1O)C[C@@H]1c4c(cc(OC)c(O)c4Oc4ccc(cc4)C[C@@H]3N(C)CC2)CC[N+]1(C)C [Tubocurarine chloride],scaled lipid accumulation score,library stock concentration: 3.1 mM,≤ 0
COc1ccc2cc1Oc1ccc(cc1)C[C@H]1c3cc(c(OC)cc3CCN1C)Oc1c(OC)c(OC)cc3c1[C@H](C2)N(C)CC3 [Tetrandrine],scaled lipid accumulation score,,0.685
same,scaled lipid accumulation score,[2],0.783
same,scaled lipid accumulation score,[3],0.45
COc1cc2c(c(OC)c1OC)-c1c(cc3c(c1OC)OCO3)CC(C)C(C)C2 (configuration not stated) [Schisandrin B (Sch B)],scaled lipid accumulation score,[2],≤ 0
same,scaled lipid accumulation score,[3],≤ -0.001
Cc1cc(C(N)=O)ccc1-n1c(CCC(=O)O)ccc1-c1ccc(-n2ccnc2)cc1,scaled lipid accumulation score,[2],≤ -0.009
same,scaled lipid accumulation score,[3],≤ 0
"O=C(O)c1ccc2c(c1)CCCC2 [5,6,7,8-tetrahydro-2-Naphthoic Acid]",scaled lipid accumulation score,[1],≤ 0

# Reference: the supplement of paper PMC9135407
